Assay results published in PubChem BioAssay (NCI).
Compounds without any hit were thinned out: in the full panel of roughly 79,000, 15% have a hit. Unmarked numbers belong to inactive results. Activity calls are given as the source filed them. Cut-off read from the data, not from the text of the source: active = growth inhibition above about 70%; inactive = the rest.

What was measured:
[1] = NCI Yeast Anticancer Drug Screen. Data for the rad52 strain (AID 147);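 note: 0% = growth of vehicle-treated control cultures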; conditions: S. cerevisiae rad52 mutant growth inhibition, hits give high values
Procedure, shortened: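 Read-out: growth inhibition versus vehicle-treated controls. Cells were a DNA repair-deficient yeast strain treated with compounds.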

[2] = NCI Yeast Anticancer Drug Screen. Data for the wt1 strain (AID 149);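 note: 0% = growth of vehicle-treated wt1 cultures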; conditions: S. cerevisiae wt1 strain (SPY 50644) growth inhibition, hits give high values
Procedure, shortened: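 Measured: growth of wt1 yeast under compound versus vehicle treatment, reported as inhibition.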

[3] = NCI Yeast Anticancer Drug Screen. Data for the rad50EPP+ strain (AID 151);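 note: 0% = growth of vehicle-treated control cultures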; conditions: S. cerevisiae rad50 mutant strain, hits give high values
Procedure, shortened: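 Growth inhibition read against vehicle controls in rad50EPP+ yeast, a strain altered in DNA damage repair, after compound exposure.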

[4] = NCI Yeast Anticancer Drug Screen. Data for the mgt1 strain (AID 153); conditions: S. cerevisiae mgt1 mutant growth inhibition, hits give high values
Procedure, shortened: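 mgt1 yeast grown with test compound; read-out is growth inhibition versus vehicle-treated cultures.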

[5] = NCI Yeast Anticancer Drug Screen. Data for the rad50 strain (AID 155);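 note: 0% = growth of vehicle-only cultures of the same strain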; conditions: S. cerevisiae rad50 strain growth inhibition, hits give high values
Procedure, shortened: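 Growth of the mutant yeast was measured after compound exposure and referenced to vehicle-treated cultures.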

[6] = NCI Yeast Anticancer Drug Screen. Data for the mec2-1 strain (AID 157); conditions: S. cerevisiae mec2-1 strain, hits give high values
Procedure, shortened: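 Yeast mec2-1 mutant treated with compound. Readout: growth inhibition vs vehicle controls.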

[7] = NCI Yeast Anticancer Drug Screen. Data for the rad14 strain (AID 159);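 note: 0% = growth of vehicle-treated control cultures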; conditions: S. cerevisiae rad14 strain growth inhibition, hits give high values
Procedure, shortened: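 Here, inhibition of yeast growth was measured after compound exposure, using a strain with a genetic defect in DNA damage repair and vehicle-treated cultures as the reference.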

[8] = NCI Yeast Anticancer Drug Screen. Data for the sgs1 mgt1 strain (AID 161);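 note: 0% = growth of cultures given vehicle only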; conditions: S. cerevisiae sgs1 mgt1 strain, hits give high values
Procedure, shortened: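 Inhibition of yeast growth, normalised to vehicle-treated controls, is reported for a strain bearing genetic alterations in DNA damage repair.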

[9] = NCI Yeast Anticancer Drug Screen. Data for the cln2 rad14 strain (AID 165);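 note: 0% = growth equal to vehicle treated cultures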; conditions: S. cerevisiae cln2 rad14 strain, hits give high values
Procedure, shortened: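 cln2 rad14 yeast strain; compound exposure; growth inhibition read vs vehicle controls.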

[10] = NCI Yeast Anticancer Drug Screen. Data for the bub3 strain (AID 167); conditions: S. cerevisiae bub3 mutant strain, hits give high values
Procedure, shortened: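 Whole-cell yeast assay. The mutant strain was incubated with compounds, and growth inhibition was determined by comparison with vehicle-treated cells.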

[11] = NCI Yeast Anticancer Drug Screen. Data for the wt2 strain (AID 169);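 note: 0% = growth of vehicle-treated yeast cultures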; conditions: S. cerevisiae wt2 strain growth inhibition, hits give high values
Procedure, shortened: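 Read-out: growth inhibition versus vehicle-treated control cultures after compound exposure of the yeast strain.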

[12] = NCI Yeast Anticancer Drug Screen. Data for the mlh1 strain (AID 171);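 note: 0% = growth of vehicle-treated control cultures of the same strain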; conditions: S. cerevisiae mlh1 strain growth inhibition, hits give high values
Procedure, shortened: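 Read-out: growth inhibition versus vehicle controls. Strain: engineered yeast with a defined DNA repair or cell cycle defect, compound-treated.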

[13] = NCI Yeast Anticancer Drug Screen. Data for the sgs1 strain (AID 173);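 note: 0% = growth of vehicle-only control cultures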; conditions: S. cerevisiae sgs1 mutant, hits give high values
Procedure, shortened: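 Read-out: yeast growth inhibition relative to vehicle controls, following compound exposure of a strain with a defined DNA repair/cell cycle alteration.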

[14] = NCI Yeast Anticancer Drug Screen. Data for the mlh1 rad18 strain (AID 175); conditions: S. cerevisiae mlh1 rad18 strain growth inhibition, hits give high values
Procedure, shortened: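 Yeast w/ defined DNA-repair lesions; compound exposure; growth vs vehicle controls → % inhibition.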

[15] = NCI Yeast Anticancer Drug Screen. Data for the rad18 strain (AID 177); conditions: S. cerevisiae rad18 mutant growth inhibition, hits give high values
Procedure, shortened: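 Readout: growth inhibition vs vehicle controls. Cells: genetically altered yeast strain, DNA repair defect.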

[16] = at 5.0 µM (retest, dose inferred, filed as 0.5)
[17] = at 50.0 µM (retest, dose inferred, filed as 5.0)

## c1ccc(CCN2CCc3ccccc3C2)cc1
[1]; at 1.2 µM
  growth inhibition: -1%
[1]; at 3.7 µM
  growth inhibition: 0%
[1]; at 11.0 µM
  growth inhibition: 10%
[1]; at 33.0 µM
  growth inhibition: 12%
[1]; at 100.0 µM
  growth inhibition: 19%
[2]; at 1.2 µM
  growth inhibition: -1%
[2]; at 3.7 µM
  growth inhibition: 4%
[2]; at 11.0 µM
  growth inhibition: 4%
[2]; at 33.0 µM
  growth inhibition: 6%
[2]; at 100.0 µM
  growth inhibition: 4%
[3]; at 1.2 µM
  growth inhibition: -3%
[3]; at 3.7 µM
  growth inhibition: -3%
[3]; at 11.0 µM
  growth inhibition: -1%
[3]; at 33.0 µM
  growth inhibition: -4%
[3]; at 100.0 µM
  growth inhibition: 0%
[4]; at 1.2 µM
  growth inhibition: -2%
[4]; at 3.7 µM
  growth inhibition: -3%
[4]; at 11.0 µM
  growth inhibition: 4%
[4]; at 33.0 µM
  growth inhibition: 6%
[4]; at 100.0 µM
  growth inhibition: 16%
[5]; at 1.2 µM
  growth inhibition: 1%
[5]; at 3.7 µM
  growth inhibition: 2%
[5]; [16]
  growth inhibition: -9%
[5]; at 11.0 µM
  growth inhibition: 3%
[5]; at 33.0 µM
  growth inhibition: 8%
[5]; [17]
  growth inhibition: 49%
[5]; at 50.0 µM
  growth inhibition: 43.9%
[5]; at 100.0 µM
  growth inhibition: 10%
[6]; at 1.2 µM
  growth inhibition: -3%
[6]; at 3.7 µM
  growth inhibition: 1%
[6]; [16]
  growth inhibition: -10%
[6]; at 11.0 µM
  growth inhibition: 6%
[6]; at 33.0 µM
  growth inhibition: 8%
[6]; [17]
  growth inhibition: 1%
[6]; at 50.0 µM
  growth inhibition: 12.8%
[6]; at 100.0 µM
  growth inhibition: 8%
[7]; at 1.2 µM
  growth inhibition: 2%
[7]; at 3.7 µM
  growth inhibition: 10%
[7]; at 11.0 µM
  growth inhibition: 24%
[7]; at 33.0 µM
  growth inhibition: 33%
[7]; at 100.0 µM
  growth inhibition: 29%
[8]; [16]
  growth inhibition: -5%
[8]; [17]
  growth inhibition: 49%
[8]; at 50.0 µM
  growth inhibition: 49.8%
[9]; [16]
  growth inhibition: -6%
[9]; [17]
  growth inhibition: 21%
[9]; at 50.0 µM
  growth inhibition: 33.7%
[10]; at 1.2 µM
  growth inhibition: -1%
[10]; at 3.7 µM
  growth inhibition: -1%
[10]; [16]
  growth inhibition: 24%
[10]; at 11.0 µM
  growth inhibition: 7%
[10]; at 33.0 µM
  growth inhibition: 21%
[10]; [17]
  growth inhibition: 74% (active)
[10]; at 50.0 µM
  growth inhibition: 56.8%
[10]; at 100.0 µM
  growth inhibition: 40%
[11]; at 1.2 µM
  growth inhibition: -1%
[11]; at 3.7 µM
  growth inhibition: 1%
[11]; at 11.0 µM
  growth inhibition: 4%
[11]; at 33.0 µM
  growth inhibition: 8%
[11]; at 100.0 µM
  growth inhibition: 8%
[12]; at 1.2 µM
  growth inhibition: -2%
[12]; at 3.7 µM
  growth inhibition: 1%
[12]; at 11.0 µM
  growth inhibition: 4%
[12]; at 33.0 µM
  growth inhibition: 11%
[12]; at 100.0 µM
  growth inhibition: 11%
[13]; at 1.2 µM
  growth inhibition: -1%
[13]; at 3.7 µM
  growth inhibition: 0%
[13]; at 11.0 µM
  growth inhibition: 6%
[13]; at 33.0 µM
  growth inhibition: 18%
[13]; at 100.0 µM
  growth inhibition: 17%
[14]; [16]
  growth inhibition: 11%
[14]; [17]
  growth inhibition: 71% (active)
[14]; at 50.0 µM
  growth inhibition: 21.9%
[15]; at 1.2 µM
  growth inhibition: 0%
[15]; at 3.7 µM
  growth inhibition: 1%
[15]; at 11.0 µM
  growth inhibition: 8%
[15]; at 33.0 µM
  growth inhibition: 13%
[15]; at 100.0 µM
  growth inhibition: 10%

## Nc1ccc2c(c1)C(=O)c1ccc(F)cc1-2
[1]; at 1.2 µM
  growth inhibition: 13%
[1]; at 3.7 µM
  growth inhibition: 24%
[1]; at 11.0 µM
  growth inhibition: 43%
[1]; at 33.0 µM
  growth inhibition: 47%
[1]; at 100.0 µM
  growth inhibition: 53%
[2]; at 1.2 µM
  growth inhibition: 1%
[2]; at 3.7 µM
  growth inhibition: 2%
[2]; at 11.0 µM
  growth inhibition: 9%
[2]; at 33.0 µM
  growth inhibition: 14%
[2]; at 100.0 µM
  growth inhibition: 16%
[3]; at 1.2 µM
  growth inhibition: 13%
[3]; at 3.7 µM
  growth inhibition: 28%
[3]; at 11.0 µM
  growth inhibition: 46%
[3]; at 33.0 µM
  growth inhibition: 59%
[3]; at 100.0 µM
  growth inhibition: 60%
[4]; at 1.2 µM
  growth inhibition: 2%
[4]; at 3.7 µM
  growth inhibition: 9%
[4]; at 11.0 µM
  growth inhibition: 15%
[4]; at 33.0 µM
  growth inhibition: 24%
[4]; at 100.0 µM
  growth inhibition: 19%
[5]; at 1.2 µM
  growth inhibition: 16%
[5]; at 3.7 µM
  growth inhibition: 36%
[5]; [16]
  growth inhibition: 5%
[5]; at 11.0 µM
  growth inhibition: 55%
[5]; at 33.0 µM
  growth inhibition: 61%
[5]; [17]
  growth inhibition: 71% (active)
[5]; at 50.0 µM
  growth inhibition: 81.4% (active)
[5]; at 100.0 µM
  growth inhibition: 51%
[6]; at 1.2 µM
  growth inhibition: 4%
[6]; at 3.7 µM
  growth inhibition: 10%
[6]; [16]
  growth inhibition: -2%
[6]; at 11.0 µM
  growth inhibition: 11%
[6]; at 33.0 µM
  growth inhibition: 13%
[6]; [17]
  growth inhibition: 30%
[6]; at 50.0 µM
  growth inhibition: 19.6%
[6]; at 100.0 µM
  growth inhibition: 22%
[7]; at 1.2 µM
  growth inhibition: 6%
[7]; at 3.7 µM
  growth inhibition: 13%
[7]; at 11.0 µM
  growth inhibition: 15%
[7]; at 33.0 µM
  growth inhibition: 18%
[7]; at 100.0 µM
  growth inhibition: 22%
[8]; [16]
  growth inhibition: -6%
[8]; [17]
  growth inhibition: 32%
[8]; at 50.0 µM
  growth inhibition: 9.55%
[9]; [16]
  growth inhibition: 5%
[9]; [17]
  growth inhibition: 8%
[9]; at 50.0 µM
  growth inhibition: 5.25%
[10]; at 1.2 µM
  growth inhibition: 2%
[10]; at 3.7 µM
  growth inhibition: 6%
[10]; [16]
  growth inhibition: -13%
[10]; at 11.0 µM
  growth inhibition: 12%
[10]; at 33.0 µM
  growth inhibition: 12%
[10]; [17]
  growth inhibition: 35%
[10]; at 50.0 µM
  growth inhibition: 20%
[10]; at 100.0 µM
  growth inhibition: 20%
[11]; at 1.2 µM
  growth inhibition: 1%
[11]; at 3.7 µM
  growth inhibition: 3%
[11]; at 11.0 µM
  growth inhibition: 7%
[11]; at 33.0 µM
  growth inhibition: 11%
[11]; at 100.0 µM
  growth inhibition: 12%
[12]; at 1.2 µM
  growth inhibition: 3%
[12]; at 3.7 µM
  growth inhibition: 13%
[12]; at 11.0 µM
  growth inhibition: 14%
[12]; at 33.0 µM
  growth inhibition: 13%
[12]; at 100.0 µM
  growth inhibition: 22%
[13]; at 1.2 µM
  growth inhibition: -4%
[13]; at 3.7 µM
  growth inhibition: -4%
[13]; at 11.0 µM
  growth inhibition: 0%
[13]; at 33.0 µM
  growth inhibition: 2%
[13]; at 100.0 µM
  growth inhibition: 4%
[14]; [16]
  growth inhibition: 15%
[14]; [17]
  growth inhibition: 78% (active)
[14]; at 50.0 µM
  growth inhibition: 33.2%
[15]; at 1.2 µM
  growth inhibition: 0%
[15]; at 3.7 µM
  growth inhibition: 6%
[15]; at 11.0 µM
  growth inhibition: 26%
[15]; at 33.0 µM
  growth inhibition: 35%
[15]; at 100.0 µM
  growth inhibition: 14%
